Screening data as filed in PubChem BioAssay.
The list is not random: actives were taken first. Their share in the collection is about 2.4%.
D2 ag-1: D2 dopamine receptor (human) agonism. P14416. HEK293 T-REx D2 cells, calcium flux agonist mode. activation, % at 2 µM. actives 0.53% (n = 340,000);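 active means activation over 3 SD above normal in the single-dose calcium agonist read, cut at about 30% in these data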; further: 0% is about no effect
Target sequence (P14416 whole entry, looked up): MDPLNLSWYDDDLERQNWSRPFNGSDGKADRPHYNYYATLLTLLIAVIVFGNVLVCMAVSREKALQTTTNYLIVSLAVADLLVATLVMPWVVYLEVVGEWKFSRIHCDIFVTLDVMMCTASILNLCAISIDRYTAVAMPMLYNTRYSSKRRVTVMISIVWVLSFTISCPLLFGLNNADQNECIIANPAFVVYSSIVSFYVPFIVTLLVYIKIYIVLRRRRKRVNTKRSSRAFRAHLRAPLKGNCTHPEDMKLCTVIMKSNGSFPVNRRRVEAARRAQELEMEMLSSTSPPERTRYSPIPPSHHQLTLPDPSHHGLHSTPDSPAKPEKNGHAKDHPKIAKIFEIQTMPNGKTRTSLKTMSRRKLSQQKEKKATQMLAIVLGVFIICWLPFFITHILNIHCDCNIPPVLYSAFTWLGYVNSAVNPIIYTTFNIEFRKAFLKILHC
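Agonism is scored from calcium flux in a force-coupled, inducible HEK293 cell line expressing D2, read kinetically for 180 s after compound addition against dopamine controls.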
D2 ag-2: activates the human D2 dopamine receptor; P14416; DiscoveRx PathHunter D2 beta-arrestin, luminescence, 90 min; 100% = 57 uM dopamine signal; activation, % (no concentration beside the values); actives 0.084% (n = 360,000); AID 624465; in the data active means activation above about 40%; inconclusive means between about 15% and that limit
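Agonist mode: compounds alone added to overnight-plated D2 PathHunter cells for 90 min at 37 C, with 57 uM final dopamine (EC100) defining full response. Beta-arrestin recruitment detected by chemiluminescent reagent, read after 1 h at ambient temperature.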
D2 PAM-1: positive allosteric modulators of human D2 dopamine receptor; P14416; DiscoveRx D2 beta-arrestin cells, luminescence, 90 min; 100% = 57 uM dopamine signal; potentiation, % (concentration not given with the values); actives 0.23% (n = 360,000); in the data active means potentiation above about 50%; inconclusive means mostly about 30% to 49%
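D2 cells co-treated with compound plus 50 nM dopamine (EC20) for 90 min at 37 deg C to detect potentiation. Beta-arrestin recruitment was read as enzyme-fragment luminescence after 1 h at ambient temperature. Full response was set by 57 uM dopamine.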
D2 PAM-2: positively modulates the human D2 dopamine receptor allosterically; actives 0.34% (n = 340,000); HEK293 T-REx D2, calcium flux, EC20 dopamine potentiation; P14416; potentiation, % at 10 µM;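 active means potentiation over 3 SD above the plate norm, cut at about 30% in these data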; further: 0% is about no effect
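Primary screen. Calcium kinetics in induced HEK293 T-REx D2 cells: compound pre-addition 180 s, EC20 dopamine, 180 s more.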
D2 antagonist: D2 dopamine receptor (human) antagonism; actives 2% (n = 340,000); P14416; AID 485344; inhibition, % at 10 µM; HEK293 TREx D2 cells, calcium flux, dopamine EC80; in the data active means inhibition above about 30%; inactive means below that, where a call was filed; further: 0% is about no effect
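Compounds are added to dye-loaded, induced HEK293 T-REx cells coupled to calcium release via D2; after a 3 min kinetic read an EC80 dopamine stimulus is given and fluorescence is recorded for 3 more min.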
D3 ag: D3 receptor agonism confirmed, beta-arrestin readout; shares compounds with D2 ag-1; DiscoveRx D3 beta-arrestin cells, luminescence, 90 min; Potency, µM (series often up to 76.9 µM), for the others: at the top dose activation, hits mostly activators; actives 4% (n = 2,300); AID 720506;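 further: potency means the concentration at half of the fitted maximal effect; 100% = dopamine control response; nearly all actives have a fitted effect of over 70% in size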
D2 ag-3: D2 receptor agonism, beta-arrestin counterscreen. Potency, µM (top dose mostly 76.9 µM), without a hit: at the highest dose activation, most hits filed as activators. DiscoveRx PathHunter D2 beta-arrestin, luminescence, 90 min; response scale: percent relative to full dopamine signal. actives 5.9% (n = 2,300). shares compounds with D2 ag-1. AID 720507; further: potency means the concentration at half of the fitted maximal effect; % of control where 0% means no effect; nearly all actives have a fitted effect of over 70% in size
An asterisk follows results filed as active; ? = inconclusive; nt = not tested or not shown. Unless noted, the call rests on the fitted dose curve; in most records, active means well fitted activation curve with a large enough effect; inconclusive means small, poorly fitted or top-dose-only effect; inactive means flat fitted curve, though single readings scatter.

SMILES	D2 ag-1	D2 ag-2	D2 PAM-1	D2 PAM-2	D2 antagonist	D3 ag	D2 ag-3
CNc1nc(CC(C)=O)ns1	-0.4	-1.4	-8.9	20.7	-5.7	nt	nt
COc1ccc(-c2c(C#Cc3ccsc3)c3cc(-c4ccc5c(c4)OCO5)ccc3n2C)cc1	0.5	-1.1	-3.3	-1.4	4.5	0.5%	-1.3%
Cc1cc(=O)oc2ccc(OCC(=O)NCc3ccco3)cc12	0.1	-2.5	-12.3	-3.0	-10.6	nt	nt
COC(=O)CCN(C(=O)C12CC3CC(CC(C3)C1)C2)c1ccccn1	69.1*	?	?	-19.5	33.0*	-3.6%	?
Cc1ccc(S(=O)(=O)NCC(c2ccc3c(c2)OCO3)N2CCN(c3ccccc3)CC2)cc1 (stereo not given)	63.7*	?	8.8	-26.9	67.4*	19.8%	?
O=C(CC1C(=O)OCCN1Cc1ccccc1)Nc1cccc(Cl)c1 (stereo not given)	0.6	nt	nt	27.5	nt	nt	nt
Cc1cc(C)nc(/N=C(\N)Nc2ccc(CC(=O)OC(C)C)cc2)n1	33.2*	4.0	-26.2	-8.5	58.6*	4.0%	?
COc1ccccc1CN1C[C@@H]2C[C@@H](c3ccccc3C)N3CCC[C@@]23C1=O	-0.8	-5.0	-10.3	-1.7	-2.9	nt	nt
CC(=O)c1cccc(NC(=O)c2cc3sc(Cl)cc3n2C)c1	nt	nt	nt	11.4	nt	nt	nt
COc1ccc(C(=O)N2CCCC(C)(C(=O)NS(=O)(=O)C3CC3)C2)cc1 (stereo not given)	nt	-6.8	-11.0	nt	nt	nt	nt
Cc1ccc(C)c(N2CCN(Cc3nnnn3C3CCCCC3)CC2)c1	1.0	-2.3	-7.6	12.7	7.5	nt	nt
c1ccc(SCCN2CCN(c3ccccc3)CC2)cc1	22.6	4.6	-35.4	-20.3	60.1*	-9.1%	9.8%
O=C1OC(N2CCN(C(=O)c3ccco3)CC2)c2ccccc21 (stereo not given)	nt	5.9	-12.1	nt	nt	24.4%	13.9%
CCN1CCN(c2ccc(S(=O)(=O)N3CCOCC3)cc2NC(=O)c2ccc(C)cc2C)CC1	0.2	3.7	0.9	6.0	8.6	-1.7%	-3.3%
CC(C)NCC1CCc2cc(CO)c([N+](=O)[O-])cc2N1 (stereo not given)	41.6*	-4.9	-32.3	-22.2	-0.5	-8.1%	-2.3%
Cc1ccc(C(=O)CCC(=O)OCC(=O)NNC(=O)c2ccc([N+](=O)[O-])cc2)cc1	nt	0.5	28.0	nt	nt	-0.1%	4.5%
OCCN1CCN(C(c2ccccc2Cl)c2sc3nc(-c4ccco4)nn3c2O)CC1 (stereo not given)	nt	nt	nt	-23.1	nt	nt	nt
CCCN1CCC(=O)N(CCSc2ccccc2)CC1	0.3	1.8	-51.7	1.5	-39.1	nt	nt
Cc1cccc(N2CCN(S(=O)(=O)c3ccc4c(c3)C(C(C)C)C(=O)N4)CC2)c1C (stereo not given)	0.3	nt	nt	2.2	nt	nt	nt
O=C(CCN1C(=O)COc2ccccc21)NCCN1CCN(c2ccccc2F)CC1	35.6*	2.0	-27.0	-24.1	44.7*	-5.2%	1.2%
CCOC(=O)C1=C(Cn2cnc3ccccc32)NC(=O)NC1c1cc(C)ccc1C (stereo not given)	0.8	?	?	9.6	-9.8	nt	nt
CC(=O)N1CCOc2cc(S(=O)(=O)Nc3c(C)cccc3C(C)C)c(Cl)cc21	-0.8	nt	nt	7.1	nt	nt	nt
COc1ccc(CC(=O)Nc2cccc(-c3nnc(-c4ccc(C)cc4)o3)c2)cc1OC	1.0	?	19.0	5.5	-18.3	nt	nt
CC(C)c1cccc(-c2ccc3c(c2)S(=O)(=O)c2cccc(C(=O)O)c2C3=O)c1	-1.3	-4.3	-13.6	-7.3	-1.7	-1.0%	0.4%
CCOC(=O)C(NC(=O)c1ccccc1Cl)(Nc1ccc(C(F)(F)F)cc1)C(F)(F)F (stereo not given)	29.0	-3.3	-5.0	2.9	-9.4	-6.8%	-2.4%
SMILES	D2 ag-1	D2 ag-2	D2 PAM-1	D2 PAM-2	D2 antagonist	D3 ag	D2 ag-3
COCCCNc1nc(NCc2ccc(C)cc2)c2cnn(C)c2n1	0.9	nt	nt	2.4	nt	nt	nt
CC(=O)[C@@H]1[C@@H](C(=O)c2ccccc2)[C@]2(C(=O)Nc3ccccc32)[C@H]2C=Cc3cc(F)ccc3N12	1.8	-2.1	-4.1	11.8	7.1	nt	nt
Brc1cccc(OCCN2CCc3ccccc3C2)c1	51.8*	-4.4	-2.0	-30.8	96.1*	25.3%	1.1%
CC(=O)c1cccc(Nc2ncnc3c2cnn3C)c1	-1.1	nt	nt	-3.9	nt	nt	nt
Fc1ccccc1N1CCN(CC2CC3C=CC2C3)CC1 (stereo not given)	78.6*	?	-6.9	-15.2	73.9*	?	?
Cc1ccc(C)c(N2CCN(C(=O)c3cc4c(=O)n(Cc5cccnc5)ccc4nc3C)CC2)c1	nt	nt	nt	-8.7	nt	nt	nt
CCOc1ccc(N2C(=O)S/C(=C\c3ccc(O)c(OC)c3)C2=O)cc1	3.0	-6.2	-13.6	15.5	-16.2	nt	nt
Cc1cccc(C)c1-n1ncc(C(=O)N2CCN(c3ccccc3)CC2)c1C1CCN(C(=O)OC(C)(C)C)CC1	-0.8	nt	nt	-3.8	nt	nt	nt
Cc1nc2ccccc2c(=O)n1-c1ccc(NC(=O)C(F)(F)F)cc1	-3.3	nt	nt	8.1	nt	nt	nt
CCCCNc1nc(CC(C)=O)ns1	50.2*	-3.7	2.1	-18.4	30.2*	-6.9%	-1.6%
Cc1cc(Cn2nc(-c3ccccc3C)cc2C(=O)O)on1	-0.7	-1.9	-8.5	-6.1	-1.2	-7.5%	-2.9%
CC(C)C[C@H](NC(=O)N1CCN(c2ccccc2)CC1)C(=O)O	nt	1.9	-0.2	nt	nt	nt	nt
Cc1ccc(NC(=O)c2nc[nH]c2C(=O)N2CCN(C(=O)OC(C)(C)C)CC2)cc1	-1.2	-2.3	-6.5	-11.7	14.8	-7.4%	-2.0%
O=[N+]([O-])c1c(NCCO)cc(N2CCN(Cc3ccc4c(c3)OCO4)CC2)c2nonc12	40.2*	-2.6	-24.7	-18.9	-12.1	-0.6%	13.0%
O=C1CN(S(=O)(=O)c2ccccc2)CC(=O)N1CCc1ccccc1	0.6	-3.9	-8.9	13.7	-15.0	nt	nt
C/C=C(\C)CN1CCN(c2ccccc2)CC1	79.1*	13.3	-10.1	-20.8	74.8*	1.9%	24.8%
NC(=O)CSc1nccn1Cc1ccccc1	0.4	-1.3	-1.9	0.6	44.8*	-2.5%	-1.0%
Oc1ccc(Cl)cc1CNCc1ccc(Cl)cc1	1.2	0.3	-81.1	-19.7	-6.5	-3.0%	-2.1%
CN(C)S(=O)(=O)c1ccc(N2CCCC2)c(C(=O)NNC(=O)COc2cccc(F)c2)c1	-0.2	-1.2	-4.1	2.3	23.7	-6.6%	0.2%
